The text below walks through data of PubChem BioAssay (NCATS).

Assay [1] concerns the target Lysosomal acid glucosylceramidase (Homo sapiens) (UniProt P04062). Put plainly: Glucocerebrosidase-p2 (AID 348; in the data active = potency below about 10 µM; also: potency is read from the fitted curve at half-maximal effect). The note with it: purified GBA, blue fluorogenic substrate, 40 min. In a few lines:
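Normal human glucocerebrosidase (0.2 nM) with blue fluorogenic substrate (80 uM final) in citrate/phosphate pH 5.9 with 10mM sodium taurocholate, 0.01% tween-20; 40 min RT, NaOH/glycine stop; fluorescence Ex 365/Em 440; AC50 from a titration from 0.6 nM upwards.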

A short description of assay [2]: AP1 Signaling Pathway (AID 357; active = well fitted curve in either direction with a large enough effect, not every such curve was filed as active;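 also: ME-180 reporter cells stimulated with EGF at its EC50 level; % is scaled to controls: 0 for no effect and ±100 for the full control effect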). The conditions noted are these: ME-180 AP-1-bla reporter, EGF-induced, beta-lactamase ratio, 5 h; at 7.69 µM (top of the series) unless noted. In a few lines: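 AP-1-bla ME-180 cells, Opti-MEM + 0.5% dialyzed FBS, plated overnight 37 °C. Cpd titration + EC50 EGF, 5 h 37 °C. CCF4 2.5 h RT; ex 405, em 460/530 ratio → %activity, AC50.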

Assay [3] concerns the target Cytochrome P450 1A2 (Homo sapiens) (UniProt P05177). The assay can be described thus: p450-cyp1a2 (AID 410; calls by dose curve; also: potency is read from the fitted curve at half-maximal effect). The note with it: recombinant CYP1A2, luciferin-ME demethylation, luminescence; series mostly up to 57 µM. In a few lines: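 20nM CYP1A2, 100uM Luciferin-ME (=Km), 100mM KPO4; cpd 10 min RT; +NADPH regen, 60 min RT; stop/detect 20 min; luminescence. Normalized to furafylline 57 uM = full inhibition.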

Assay [4] in a line: NFAT Signaling Pathway (AID 444; active = well fitted curve in either direction with a large enough effect, not every such curve was filed as active;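 also: carbachol stimulus at about its EC50 of 1 µM final; % is scaled to controls: 0 for no effect and ±100 for the full control effect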). The note with it: Jurkat NFAT-bla M1, carbachol, beta-lactamase ratio, 5 h; at 7.69 µM (top of the series) unless noted. Summed up:
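Jurkat cells with NFAT-driven β-lactamase reporter and co-expressed M1 receptor, stimulated with carbachol (final 1 uM, ~EC50), compound titration, 5 h at 37 °C. CCF4 loaded 1 h at RT; 460/530 nm ratio gave %activity and AC50.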

The nature of assay [5]: Stat Signaling Pathway (AID 446; active = well fitted curve in either direction with a large enough effect, not every such curve was filed as active;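 also: ME-180 cervical cancer cells given 40 pM IL-6 alongside compound; SIE-controlled beta-lactamase reporter measured as 460/530 nm FRET emission ratio; % is scaled to controls: 0 for no effect and ±100 for the full control effect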). The note with it: ME-180 (cervical carcinoma) SIE beta-lactamase reporter, IL-6 stimulated, 5 h; at 7.69 µM (top of the series) unless noted. In a few lines:
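Compound effects on IL-6-induced STAT reporter activity were measured in ME-180 cells. After overnight culture, cells were co-treated with 40 pM IL-6 for 5 hrs before beta-lactamase substrate loading at room temperature.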

The target in assay [6] is Glucocorticoid receptor (Homo sapiens) (UniProt P04150). Put plainly: GR-GFP Redistribution (AID 450;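 active = compounds whose dose series gives a full or clear partial fitted curve of increased nuclear translocation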; also: potency is read from the fitted curve at half-maximal effect). The conditions noted are these: U2OS GR-GFP nuclear translocation, laser cytometry, 2 h.
Sequence of Glucocorticoid receptor (Homo sapiens) (P04150 whole entry, looked up): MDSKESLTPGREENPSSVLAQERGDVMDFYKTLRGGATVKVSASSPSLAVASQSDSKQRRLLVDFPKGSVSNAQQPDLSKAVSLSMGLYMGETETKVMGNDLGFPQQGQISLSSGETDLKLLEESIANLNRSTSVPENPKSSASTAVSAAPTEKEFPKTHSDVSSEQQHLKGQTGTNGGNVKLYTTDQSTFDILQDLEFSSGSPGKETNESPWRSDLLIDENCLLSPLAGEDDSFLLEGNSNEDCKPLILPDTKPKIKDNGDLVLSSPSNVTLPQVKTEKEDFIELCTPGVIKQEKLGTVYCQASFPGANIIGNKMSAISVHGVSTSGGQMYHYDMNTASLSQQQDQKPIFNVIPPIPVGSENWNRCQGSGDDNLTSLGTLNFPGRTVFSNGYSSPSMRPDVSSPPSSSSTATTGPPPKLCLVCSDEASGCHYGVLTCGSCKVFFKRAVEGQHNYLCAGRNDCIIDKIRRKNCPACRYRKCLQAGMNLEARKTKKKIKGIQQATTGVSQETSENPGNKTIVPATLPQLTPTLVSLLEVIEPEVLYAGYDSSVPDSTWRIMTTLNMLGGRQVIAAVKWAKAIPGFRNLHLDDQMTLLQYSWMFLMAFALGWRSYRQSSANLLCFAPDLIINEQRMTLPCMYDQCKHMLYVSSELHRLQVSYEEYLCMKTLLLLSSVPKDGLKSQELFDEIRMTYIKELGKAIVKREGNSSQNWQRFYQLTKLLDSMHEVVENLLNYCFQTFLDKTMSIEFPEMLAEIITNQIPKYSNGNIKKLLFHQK
Assay [7] has the same target. Put plainly: GR-EFC Redistribution (AID 451; calls by dose curve; also: potency is read from the fitted curve at half-maximal effect). The note with it: CHO-K1 GR-EFC translocation, beta-gal luminescence, 2 h. Summed up:
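CHO-K1 cells expressing nuclear EA and GR-ED fragments of b-gal; compounds titrated up to 46 uM final, 2 h at 37 C. GR nuclear translocation read as complemented b-gal luminescence after 1 h RT detection.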

For assay [8], the target named is Mitogen-activated protein kinase 10 (Mus musculus) (UniProt Q61831). The assay can be described thus: JNK3 AlphaScreen Assay (AID 530; active = well fitted curve in either direction with a large enough effect, not every such curve was filed as active;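 also: kinase came from lysate of stimulated human HepG2 cells; signal reports phosphorylation of biotinylated GST-cJun 1-79 at Ser73 with 10 µM ATP; % is scaled to controls: 0 for no effect and ±100 for the full control effect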). The note with it: JNK3 lysate, c-Jun phosphorylation; series mostly up to 57.1 µM. Summed up:
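HepG2 lysate (IL-1b/TNFa pre-activated) + biotin-GST-cJun 1-79 + anti-pSer73 cJun; cpd titration, 15 min RT; ATP 10 uM start; Tris pH 7.6, MgCl2, DTT, vanadate; beads in EDTA buffer; AlphaScreen.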

In assay [9] the target is 3',5'-cyclic-AMP phosphodiesterase 4B (Homo sapiens) (UniProt Q07343). The assay can be described thus: qHTS Assay for Inhibitors of PDE-IV (AID 607; active = well fitted activation curve with a large enough effect in the main read-out, with a control signal flat, not every such curve was filed as active; also: % of control where 0% means no effect). The conditions noted are these: HEK293 ACTOne CNG channel cells, membrane potential fluorescence; series mostly up to 22.9 µM. Summed up: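 ACTOne HEK293 cells carry a modified cAMP-gated CNG channel and express endogenous PDE4; plated 1000 cells/well, compounds up to 22.9 uM final. Membrane-potential dye fluorescence (ex 535/em 590) was read; parental cells received 10 uM forskolin + 100 uM RO 20-1724.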
Sequence of 3',5'-cyclic-AMP phosphodiesterase 4B (Homo sapiens) (Q07343 whole entry, looked up): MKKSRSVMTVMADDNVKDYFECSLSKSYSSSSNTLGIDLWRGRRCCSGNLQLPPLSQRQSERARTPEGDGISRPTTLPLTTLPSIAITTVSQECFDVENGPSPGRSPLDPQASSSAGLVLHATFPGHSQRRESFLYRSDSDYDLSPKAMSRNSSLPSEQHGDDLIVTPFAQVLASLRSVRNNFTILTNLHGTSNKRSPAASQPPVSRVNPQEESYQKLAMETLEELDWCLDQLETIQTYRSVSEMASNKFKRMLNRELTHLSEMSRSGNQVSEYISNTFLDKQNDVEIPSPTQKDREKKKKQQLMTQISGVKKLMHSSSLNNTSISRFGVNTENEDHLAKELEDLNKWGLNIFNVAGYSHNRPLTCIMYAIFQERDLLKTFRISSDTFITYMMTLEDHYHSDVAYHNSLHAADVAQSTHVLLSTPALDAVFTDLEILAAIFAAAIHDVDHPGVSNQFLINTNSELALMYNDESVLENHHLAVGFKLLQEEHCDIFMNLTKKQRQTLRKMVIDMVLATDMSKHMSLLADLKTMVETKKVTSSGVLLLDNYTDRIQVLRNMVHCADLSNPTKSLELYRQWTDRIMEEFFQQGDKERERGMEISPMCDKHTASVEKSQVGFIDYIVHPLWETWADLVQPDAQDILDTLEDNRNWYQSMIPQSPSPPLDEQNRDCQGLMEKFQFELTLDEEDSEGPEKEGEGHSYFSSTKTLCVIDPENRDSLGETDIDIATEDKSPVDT
A general note: In qHTS, concentration-response curves come from the screen itself.

Assay [10] deals with Cytochrome P450 3A4 (Homo sapiens) (UniProt P08684). Put plainly: qHTS Assay for Inhibitors and Substrates of Cytochrome P450 3A4 (AID 884). Also: potency is read from the fitted curve at half-maximal effect; nearly all actives have a fitted effect of over 50% in size. The conditions noted are these: recombinant CYP3A4, Luciferin-PPXE luminescence; series mostly up to 57.1 µM. Summed up:
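Luminescent readout of luciferin produced by CYP3A4 (20 nM) dealkylation of Luciferin-PPXE, 25 uM (its KM). NADPH-driven reaction ran 60 min at RT after 10 min compound preincubation; data scaled to 57 uM ketoconazole as 100% inhibition.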

For assay [11] the target is unchanged. Put plainly: qHTS Assay for Activators of Cytochrome P450 3A4 (AID 885). Also: nearly all actives have a fitted effect of over 65% in size. The conditions noted are these: recombinant CYP3A4, Luciferin-PPXE luminescence, 60 min; series mostly up to 57.1 µM. Summed up: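 CYP3A4 activity: Luciferin-PPXE O-dealkylation, 25uM substrate, 200mM KPO4, RT throughout. Read-out is luciferase luminescence; higher values reflect activation.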

Assay [12] deals with Cytochrome P450 2C19 (Homo sapiens) (UniProt P33261). Put plainly: qHTS Assay for Inhibitors and Substrates of Cytochrome P450 2C19 (AID 899). Also: potency is read from the fitted curve at half-maximal effect; nearly all actives have a fitted effect of over 60% in size. The note with it: recombinant CYP2C19, luciferin-H EGE luminescence; series mostly up to 57.1 µM. Summed up: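 Luminescent read-out of luciferin formed from Luciferin-H EGE (10uM, equal to KM). Enzyme 5nM in 50mM KPO4; compound added, 10 min at 37C, then NADPH regenerating system for 60 min at 37C. Full inhibition defined by 57uM ketoconazole.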
Sequence of Cytochrome P450 2C19 (Homo sapiens) (P33261 whole entry, looked up): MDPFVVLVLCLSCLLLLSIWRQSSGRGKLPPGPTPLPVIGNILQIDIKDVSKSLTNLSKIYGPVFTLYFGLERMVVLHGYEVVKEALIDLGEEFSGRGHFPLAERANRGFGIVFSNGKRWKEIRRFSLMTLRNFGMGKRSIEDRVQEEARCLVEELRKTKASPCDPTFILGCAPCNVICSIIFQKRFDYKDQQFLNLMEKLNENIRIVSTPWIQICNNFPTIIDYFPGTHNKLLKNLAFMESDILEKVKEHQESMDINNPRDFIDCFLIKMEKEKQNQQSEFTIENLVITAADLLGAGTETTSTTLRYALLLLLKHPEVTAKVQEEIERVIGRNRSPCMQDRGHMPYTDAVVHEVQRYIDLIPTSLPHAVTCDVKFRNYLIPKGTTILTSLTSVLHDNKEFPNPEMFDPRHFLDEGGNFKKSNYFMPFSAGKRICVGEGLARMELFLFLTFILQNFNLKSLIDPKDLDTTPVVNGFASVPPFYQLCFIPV

The target in assay [13] is Dual specificity protein kinase CLK4 (Homo sapiens) (UniProt Q9HAZ1). The assay can be described thus: qHTS Assay for Inhibitors of CDC-like Kinase 4 (Kinase-Glo Assay) (AID 1770). Also: nearly all actives have a fitted effect of over 65% in size. Also: potency is read from the fitted curve at half-maximal effect. The note with it: recombinant Clk4, Kinase-Glo ATP depletion luminescence; series mostly up to 66.7 µM. Summed up:
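Substrate mix (RS peptide 100 uM, ATP 1 uM) dispensed, compound pinned in, then Clk4 added to 25 nM final. Incubated 4.5 h at RT; Kinase-Glo reagent added, luminescence read after 5 min.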

The target is the same in assay [14]. Put plainly: qHTS Assay for Inhibitors of CDC-like Kinase 4 (ADP-Glo Assay) (AID 1771). Also: nearly all actives have a fitted effect of over 70% in size. Also: potency is read from the fitted curve at half-maximal effect. The note with it: recombinant CLK4, ADP-Glo luminescence; series mostly up to 80 µM. Summed up: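 25 nM Clk4, 100 uM RS peptide, 1 uM ATP (final); 2 mM MgCl2, 0.5 mM EGTA, 2.5 mM DTT, 0.01% Triton X-100; 1 hr RT. ADP-Glo readout: ATP depletion 45 min, conversion/luciferase 30 min, luminescence.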

For assay [15] the target is unchanged. Put plainly: qHTS Assay for Inhibitors of CDC-like Kinase 4 (ADP-FP Assay) (AID 1795). Also: nearly all actives have a fitted effect of over 60% in size. Also: potency is read from the fitted curve at half-maximal effect. The note with it: Transcreener ADP fluorescence polarization; series mostly up to 50 µM. Summed up: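 Clk4 6.25 nM; RS peptide 100 uM; ATP 1 uM; 25 mM Tris pH 7.5, 10 mM MgCl2; 1 h reaction. ADP detected via antibody/orange tracer FP displacement; TG003 positive control.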

The target in assay [16] is Ubiquitin carboxyl-terminal hydrolase 1 (Homo sapiens) (UniProt O94782). The assay can be described thus: Inhibitors of USP1/UAF1: Pilot qHTS (AID 504865).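 Also: rhodamine fluorescence freed from ubiquitin-rhodamine substrate followed over time; top concentration of the series differs between compounds; % is scaled to controls: 0 for no effect and ±100 for the full control effect; nearly all actives have a fitted effect of over 35% in size.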 The conditions noted are these: purified USP1/UAF1, Ub-rhodamine cleavage fluorescence; series mostly up to 54.9 µM. Summed up: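 In 50mM HEPES pH 7.8 containing 0.5mM EDTA, 1mM TCEP, 0.1 mg/ml BSA and 0.01% Tween-20, 1nM USP1/UAF1 is exposed to compound for 15 min, then Ub-Rho (150nM final) is added and fluorescence is read over time.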
Sequence of Ubiquitin carboxyl-terminal hydrolase 1 (Homo sapiens) (O94782 whole entry, looked up): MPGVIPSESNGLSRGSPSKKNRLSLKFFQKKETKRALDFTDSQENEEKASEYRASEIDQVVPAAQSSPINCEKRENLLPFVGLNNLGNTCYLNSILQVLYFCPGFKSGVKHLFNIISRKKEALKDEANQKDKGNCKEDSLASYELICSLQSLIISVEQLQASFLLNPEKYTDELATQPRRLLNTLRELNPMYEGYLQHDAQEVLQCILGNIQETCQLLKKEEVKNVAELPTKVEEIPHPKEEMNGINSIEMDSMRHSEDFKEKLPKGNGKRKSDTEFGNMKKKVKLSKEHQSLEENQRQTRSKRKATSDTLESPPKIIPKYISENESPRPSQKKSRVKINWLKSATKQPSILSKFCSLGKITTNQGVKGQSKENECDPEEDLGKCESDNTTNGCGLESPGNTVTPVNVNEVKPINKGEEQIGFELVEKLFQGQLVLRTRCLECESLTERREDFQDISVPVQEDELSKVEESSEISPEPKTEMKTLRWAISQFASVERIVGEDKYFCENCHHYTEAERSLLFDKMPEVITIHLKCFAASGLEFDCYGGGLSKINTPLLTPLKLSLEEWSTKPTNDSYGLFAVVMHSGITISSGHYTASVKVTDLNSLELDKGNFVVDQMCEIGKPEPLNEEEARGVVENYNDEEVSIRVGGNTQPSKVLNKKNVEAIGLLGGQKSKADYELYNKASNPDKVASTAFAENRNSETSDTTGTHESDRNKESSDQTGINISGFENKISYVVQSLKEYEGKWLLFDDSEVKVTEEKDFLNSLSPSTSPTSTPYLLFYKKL

Assay [17] can be described thus: Primary qHTS for small molecule stabilizers of the endoplasmic reticulum resident proteome: Secreted ER Calcium Modulated Protein (SERCaMP) assay (AID 1508630). Also: % is scaled to controls: 0 for no effect and ±100 for the full control effect. The note with it: SH-SY5Y GLuc-SERCaMP (Gaussia luciferase released on ER calcium loss) secretion, thapsigargin, luminescence; series mostly up to 38.4 µM. Summed up: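 The SH-SY5Y reporter protocol was run at 3 concentrations up to 38.3 uM (primary) or 11 concentrations (follow-up): 16 h compound, 100 nM thapsigargin for 4 h, then extracellular luciferase luminescence.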

A number with no mark means an inactive call. Records with an inconclusive call do not appear. The source made the active and inactive calls. Unless noted, calls follow the shape of the dose curve; as a rule, active = well fitted curve in the direction sought with a large enough effect; inconclusive = small, poorly fitted or top-dose-only effect, or another doubt; inactive = no such curve, though single readings can be large; an effect the other way counts as inactive or inconclusive.

Sequence of Lysosomal acid glucosylceramidase (Homo sapiens) (P04062 whole entry, looked up): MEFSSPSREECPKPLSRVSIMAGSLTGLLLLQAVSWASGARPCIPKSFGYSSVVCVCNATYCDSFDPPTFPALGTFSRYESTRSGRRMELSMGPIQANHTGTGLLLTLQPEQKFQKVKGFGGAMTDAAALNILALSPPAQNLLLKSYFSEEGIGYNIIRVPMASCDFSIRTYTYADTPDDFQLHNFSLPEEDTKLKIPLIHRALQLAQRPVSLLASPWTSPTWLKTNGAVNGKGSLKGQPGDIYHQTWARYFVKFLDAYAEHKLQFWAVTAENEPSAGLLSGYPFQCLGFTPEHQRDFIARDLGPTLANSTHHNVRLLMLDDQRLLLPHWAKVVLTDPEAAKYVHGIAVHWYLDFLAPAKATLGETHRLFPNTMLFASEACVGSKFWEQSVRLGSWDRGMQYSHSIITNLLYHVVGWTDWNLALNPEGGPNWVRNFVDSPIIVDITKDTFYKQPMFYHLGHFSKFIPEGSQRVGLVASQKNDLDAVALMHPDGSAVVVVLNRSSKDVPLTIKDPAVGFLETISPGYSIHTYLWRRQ
Sequence of Cytochrome P450 1A2 (Homo sapiens) (P05177 whole entry, looked up): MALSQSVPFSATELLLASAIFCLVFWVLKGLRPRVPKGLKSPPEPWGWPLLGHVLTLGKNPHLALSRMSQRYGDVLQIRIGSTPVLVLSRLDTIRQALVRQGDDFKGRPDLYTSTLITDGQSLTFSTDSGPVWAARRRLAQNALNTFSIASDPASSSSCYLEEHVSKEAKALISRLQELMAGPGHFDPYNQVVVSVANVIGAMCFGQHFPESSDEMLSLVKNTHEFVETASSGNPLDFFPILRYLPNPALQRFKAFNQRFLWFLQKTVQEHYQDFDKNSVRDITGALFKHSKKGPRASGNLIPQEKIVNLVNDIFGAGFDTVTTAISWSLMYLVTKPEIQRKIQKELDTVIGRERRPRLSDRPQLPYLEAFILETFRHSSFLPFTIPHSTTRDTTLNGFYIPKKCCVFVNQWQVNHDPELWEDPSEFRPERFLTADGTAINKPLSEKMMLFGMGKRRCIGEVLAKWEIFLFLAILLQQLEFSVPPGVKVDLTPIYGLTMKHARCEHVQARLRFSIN
Sequence of Dual specificity protein kinase CLK4 (Homo sapiens) (Q9HAZ1 whole entry, looked up): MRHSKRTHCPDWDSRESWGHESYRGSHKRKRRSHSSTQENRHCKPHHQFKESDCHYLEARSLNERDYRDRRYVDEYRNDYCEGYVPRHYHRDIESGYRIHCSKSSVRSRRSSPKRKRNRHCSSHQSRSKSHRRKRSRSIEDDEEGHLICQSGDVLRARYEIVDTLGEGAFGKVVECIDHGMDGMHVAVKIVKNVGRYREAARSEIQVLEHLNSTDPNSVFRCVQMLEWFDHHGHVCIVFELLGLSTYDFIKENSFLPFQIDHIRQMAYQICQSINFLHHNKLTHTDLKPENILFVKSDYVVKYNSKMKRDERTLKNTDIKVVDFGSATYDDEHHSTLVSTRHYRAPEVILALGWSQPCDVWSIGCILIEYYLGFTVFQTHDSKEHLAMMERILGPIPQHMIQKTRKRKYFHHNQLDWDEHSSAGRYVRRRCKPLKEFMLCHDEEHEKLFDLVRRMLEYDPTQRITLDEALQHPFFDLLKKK
Sequence of Cytochrome P450 3A4 (Homo sapiens) (P08684 whole entry, looked up): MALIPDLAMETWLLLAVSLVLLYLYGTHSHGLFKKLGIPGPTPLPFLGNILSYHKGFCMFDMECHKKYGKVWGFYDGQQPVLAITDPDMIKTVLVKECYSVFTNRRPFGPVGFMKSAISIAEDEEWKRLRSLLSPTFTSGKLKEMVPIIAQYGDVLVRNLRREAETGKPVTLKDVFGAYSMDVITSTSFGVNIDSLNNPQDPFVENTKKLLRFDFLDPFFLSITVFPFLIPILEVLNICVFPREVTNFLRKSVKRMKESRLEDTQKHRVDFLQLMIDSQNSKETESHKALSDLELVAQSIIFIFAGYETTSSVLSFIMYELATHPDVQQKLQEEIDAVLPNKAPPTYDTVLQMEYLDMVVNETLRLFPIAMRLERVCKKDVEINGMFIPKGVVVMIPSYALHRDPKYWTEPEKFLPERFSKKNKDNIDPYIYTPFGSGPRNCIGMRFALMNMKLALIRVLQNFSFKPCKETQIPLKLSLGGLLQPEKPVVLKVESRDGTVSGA

As to `CC(=O)NCCNc1ncnc2ccc(-c3ccc4c(c3)OCO4)cc12`, the Potency was above 11.4 µM in [1]; 0.501 µM (active) in assay [3]; above 46 µM in [6]; above 46 µM in assay [7]; 5.01 µM (active) in [10]; 6.31 µM (active) in assay [12]. For the same compound, the Potency in assay [13] is 0.141 µM (active); in [14] it was 0.0891 µM (active); in [15] it was 0.126 µM (active). Besides, the activity change, negative = inhibition was -23.9% in [2] and 12.4% in assay [4]. For the same compound, the activity, negative = inhibition in assay [5] is -10.3%. Moreover, the Potency result in [8], in [9], in [11] and in assay [16] was “inactive” in each case. In addition, in [17], the outcome was inactive.

As for `Cc1noc(C)c1-c1nccc(N(C)Cc2ccco2)n1`, the Potency in assay [1] was above 11.4 µM; in assay [3] it was 2 µM (active); in [6], above 46 µM; in assay [7] it was above 46 µM. For the same compound, the activity change, negative = inhibition was 6.47% in [2] and -3.01% in assay [4]. Moreover, the activity, negative = inhibition in [5] was 3.88%. Further, the Potency entry in assay [8], in assay [9], in assay [11], in assay [13], in assay [14] and in [15] was “inactive” each time. Moreover, in assay [16], the Potency result is “inactive”. In assay [17], the result was inactive.

Turning to `CN(C)C(=O)c1ccc(-c2cncnc2Nc2ccccc2)cc1`, the Potency in [1] is above 11.4 µM; in assay [3] it was 31.6 µM (active); in [6], above 46 µM; in assay [7], above 46 µM. Besides, the activity change, negative = inhibition is -7.47% in [2] and 1.8% in [4]. Also, the activity, negative = inhibition in [5] is -6.42%. Further, the Potency result in [8], in assay [9], in assay [11], in assay [13], in [14] and in [15] was “inactive” each time. Further, the Potency entry in assay [16] is “inactive”. In assay [17], the outcome was inactive.

Consider `N#CCCn1c(=O)c(-c2cc(F)cc(F)c2)nc2cnc(N3CCOCC3)nc21`, for which the Potency in assay [1] was above 11.4 µM; in [3] it was 3.16 µM (active); in [6] it was above 9.22 µM; in assay [7], above 46 µM. For the same compound, the activity change, negative = inhibition in assay [2] is 2.2%; in [4], 20.1%. Moreover, in assay [5], the activity, negative = inhibition was 12.6%. Further, the Potency entry in [8], in assay [9], in assay [11], in assay [13], in [14] and in [15] was “inactive” in each case. For the same compound, the Potency result in assay [16] is “inactive”. In addition, the outcome in assay [17] was inactive.

As to `COCCn1c(=O)c(C)nc2cncnc21`, the Potency in [1] was above 11.4 µM; in assay [3], 15.8 µM (active); in assay [6], above 9.22 µM; in assay [7], above 46 µM. Also, the figures for the activity change, negative = inhibition in assay [2] and in assay [4] were -8.48% and 3.43%, respectively. In addition, in assay [5], the activity, negative = inhibition was -7.75%. Besides, the Potency entry in assay [8], in [9], in assay [11], in assay [13], in [14] and in [15] was “inactive” each time. For the same compound, the Potency result in assay [16] is “inactive”. In addition, the outcome in [17] was inactive.

Consider `Cc1ccccc1-c1cncnc1NCc1cccnc1`, for which the Potency in assay [1] was above 11.4 µM; in assay [3], 15.8 µM (active); in assay [6], above 46 µM; in assay [7] it was above 46 µM; in [10], 0.631 µM (active); in assay [12], 0.398 µM (active). Further, the figures for the activity change, negative = inhibition in assay [2] and in [4] were -2.76% and -14.1%, respectively. Also, the activity, negative = inhibition in assay [5] is 4.91%. Besides, the Potency entry in [8], in [9], in assay [11], in [13], in [14] and in assay [15] was “inactive” each time. Moreover, in assay [16], the Potency entry is “inactive”. In addition, the outcome in [17] was inactive.
